Results published in PubChem BioAssay.
Several values for one entry are separate records, joined by “and”; a condition that tells them apart may be missing. Equal entries are not always repeated. Activity calls are given as the source filed them. Unless noted, no rule for the calls is given here.

Experiments:
[1] = liver-stage malaria parasite growth inhibition, primary screen, cell-based, HepG2, luciferase luminescence, HepG2 viability (AID 624349; in the data active = parasite load remaining mostly below about 12%, no sharp cut-off; inactive = mostly above about 10%;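 also: 100% = mean of DMSO negative control wells on the same plate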); conditions: P. berghei liver stage in HepG2, luciferase luminescence, concentration not given here; parasite load remaining: stronger effect = lower value; viability: measured here: HepG2 viability without parasites
[2] = system: Neuropilin-2 / VEGF-C interaction (human); test: inhibitors of NRP2–VEGF-C binding, biochemical, microplate binding format, z-score (AID 743281); conditions: microplate NRP2/VEGF-C binding assay; stronger effect = lower value
[3] = stimulators of nuclear beta-catenin in C2C12, primary screen, imaging, WNT3A-conditioned medium, mouse C2C12, NPC library (AID 1117326; in the data active = nuclear beta-catenin stimulation mostly above about 4.2%, no sharp cut-off; inactive = mostly below about 10%); conditions: stronger effect = higher value
[4] = stimulators of insulin release from INS-1E, primary screen, cell-based, 5 mM glucose, NPC library (AID 1117329;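 active = compound raises insulin release from rat beta cells at 5 mM glucose, no numeric limit stated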); conditions: rat INS-1E insulin secretion, at 10 µM, stronger effect = higher value
[5] = growth inhibition of GSK3B-pretreated HCT116 cells – cell-based, CellTiter-Glo, 0.2 to 20 µM (AID 1117336;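 active = compounds lowering colon cancer cell viability after pretreatment blocking the GSK3B kinase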); conditions: HCT116 viability after GSK3B inhibitor, at 20 µM, stronger effect = higher value
[6] = inhibition of endothelial tube formation, primary screen, imaging, VEGF stimulated, CD31 staining, tube area, NPC library (AID 1117340;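 active = compound that reduces growth-factor-driven endothelial tube area in a mixed cell culture, no cutoff stated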); conditions: VEGF-stimulated ADSC/ECFC co-culture, at 10 µM, stronger effect = higher value
[7] = glucagon-like peptide 1 release enhancers, primary assay, NCI-H716 cell line, NPC library (AID 1117341;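 active = compound raises GLP1 secretion from the human gut endocrine cells, with no numeric limit stated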); conditions: NCI-H716 cells, at 10 µM, stronger effect = higher value
[8] = HCT116 colon cancer cell growth inhibition, primary screen, CellTiter-Glo luminescence, NPC library (AID 1117342;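 active = compounds that lower survival of HCT116 colon cancer cells in the luminescence readout, no numeric limit stated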); conditions: at 20 µM (top of the series)
[9] = CellTiter-Glo luminescent readout of SW480 viability loss, NPC library primary (AID 1117343;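 active = compounds that lower viability of the colon cancer cells in the luminescence readout, with no numeric limit stated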); conditions: CellTiter-Glo luminescence; at 20 µM (top of the series)
[10] = decreased DLD-1 cellular survival, CellTiter-Glo luminescent readout, NPC compound collection, primary HTS (AID 1117346;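 active = compounds that lower survival of DLD-1 colon cancer cells in the luminescence readout, no cutoff given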); conditions: DLD-1 viability, CellTiter-Glo luminescence; at 20 µM (top of the series)
[11] = system: Hepatitis C virus NS3 helicase; test: HCV NS3 helicase inhibitors, primary screen, biochemical, fluorescence polarization, LOPAC1280 library (AID 687035; in the data active = inhibition above about 37%); conditions: Purified HCV NS3 helicase, Cy5-dT15 ssDNA binding fluorescence polarization; stronger effect = higher value; concentration not given here
[12] = Cy5 fluorescence quenching or enhancement artefacts, artefact control for HCV NS3 helicase inhibitor project, biochemical, LOPAC1280 (AID 687037); conditions: Cy5-DNA-NS3h complex fluorescence interference counterscreen
[13] = system: Hepatitis C virus NS3 helicase; test: HCV NS3 helicase inhibitors, primary screen, biochemical, fluorescence polarization, NIH Clinical Collection (AID 743270); conditions: NS3 helicase binding to Cy5-dT15 DNA, stronger effect = higher value, concentration not given here
[14] = target: Single-stranded DNA-binding protein (Escherichia coli (strain K12)) (UniProt P0AGE0); test: E. coli SSB displacement from DNA, counter-screen for HCV NS3 helicase inhibitor project, biochemical, fluorescence polarization, NIH Clinical Collection (AID 743271; in the data active = inhibition above about 28%); conditions: stronger effect = higher value, concentration not given here
[15] = fluorescence interference in NS3h assay format, artefact control for HCV NS3 helicase inhibitor project, biochemical, NIH Clinical Collection (AID 743272); conditions: fluorescence interference counterscreen, stronger effect = lower value;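 also: HCV NS3 helicase with a Cy5 labelled single stranded DNA probe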
[16] = Cy5 fluorescence interference with SSB-bound oligo, artefact control for HCV NS3 helicase inhibitor project, biochemical, NIH Clinical Collection, E. coli SSB (AID 743268)

Cc1ccc(NC(=O)c2ccc(CN3CCN(C)CC3)cc2)cc1Nc1nccc(-c2cccnc2)n1
active: viability decrease [5] 94.3% | inhibition of viability [8] 98% | viability decrease (inhibition) [9] 97.6% | viability decrease (inhibition) [10] 88.8%
65.9% and 227%: viability [1]
inactive: parasite load remaining [1] 17.1% and 60.3% | z-score [2] -0.734 | nuclear beta-catenin stimulation ([3]; at 10 µM) 7.1% | insulin secretion stimulation [4] -3.1% | tube area decrease [6] -31% | GLP1 secretion stimulation [7] 13.7%
-0.1%: nuclear beta-catenin stimulation ([3]; stimulation, at 2 µM)

O=C1CC2(CCCC2)CC(=O)N1CCCCN1CCN(c2ncccn2)CC1
inactive: inhibition [11] 0% | fluorescence ratio (interference) [12] 1 | inhibition [13] -6.82% | inhibition [14] 1.05% | fluorescence ratio [15] 1.03 | nuclear beta-catenin stimulation ([3]; at 10 µM) 0.7% | insulin secretion stimulation [4] -0.8% | viability decrease [5] 20.1% | tube area decrease [6] -1.5% | GLP1 secretion stimulation [7] 1.7% | inhibition of viability [8] 39.4% | viability decrease (inhibition) [9] 20.4% | viability decrease (inhibition) [10] 1.7%
2.6%: nuclear beta-catenin stimulation ([3]; stimulation, at 2 µM)

COCCCC/C(=N\OCCN)c1ccc(C(F)(F)F)cc1
inactive: parasite load remaining [1] 94.5% | outcome [2] | nuclear beta-catenin stimulation ([3]; at 10 µM) 0.8% | insulin secretion stimulation [4] 1.6% | viability decrease [5] -112% | tube area decrease [6] -2.4% | GLP1 secretion stimulation [7] -1.9% | inhibition of viability [8] 37.3% | viability decrease (inhibition) [9] 15.4% | viability decrease (inhibition) [10] 23.5%
0.4%: nuclear beta-catenin stimulation ([3]; stimulation, at 2 µM)
63.8%: viability [1]

Cc1cccc(C)c1OCC(C)N (stereo not drawn)
2.4%: nuclear beta-catenin stimulation ([3]; stimulation, at 2 µM)
inactive: inhibition [11] -2% | fluorescence ratio (interference) [12] 1 | fluorescence ratio [16] 1.06 | inhibition [13] -4.09% | inhibition [14] -4.29% | fluorescence ratio [15] 1.04 | nuclear beta-catenin stimulation ([3]; at 10 µM) 1.9% | insulin secretion stimulation [4] 4.3% | viability decrease [5] 3.4% | tube area decrease [6] -2% | GLP1 secretion stimulation [7] -4.1% | inhibition of viability [8] 5.27% | viability decrease (inhibition) [9] -7.7% | viability decrease (inhibition) [10] 4.3%

COC(=O)C1=C(C)NC(C)=C(C(=O)OCC(C)C)C1c1ccccc1[N+](=O)[O-] (stereo not drawn)
inactive: fluorescence ratio [16] 0.95 | inhibition [13] 4.36% | inhibition [14] -0.87% | fluorescence ratio [15] 0.91 | z-score [2] -0.886 | nuclear beta-catenin stimulation ([3]; at 10 µM) 6% | insulin secretion stimulation [4] 1.25% | tube area decrease [6] 15.6% | GLP1 secretion stimulation [7] 1.3%
active: viability decrease [5] 102% | inhibition of viability [8] 97.8% | viability decrease (inhibition) [9] 122% | viability decrease (inhibition) [10] 86.2%
3.3%: nuclear beta-catenin stimulation ([3]; stimulation, at 2 µM)

CN(CCOc1ccc(NS(C)(=O)=O)cc1)CCc1ccc(NS(C)(=O)=O)cc1
1.6%: nuclear beta-catenin stimulation ([3]; stimulation, at 2 µM)
active: tube area decrease [6] 3.3%
70% and 214%: viability [1]
inactive: parasite load remaining [1] 94% and 61.2% | z-score [2] -1.11 | nuclear beta-catenin stimulation ([3]; at 10 µM) -0.7% | insulin secretion stimulation [4] 1.25% | viability decrease [5] 12.3% | GLP1 secretion stimulation [7] 0.3% | inhibition of viability [8] 11.9% | viability decrease (inhibition) [9] 13% | viability decrease (inhibition) [10] -6.9%

C[C@]12C[C@H](O)[C@H]3[C@@H](CCC4=CC(=O)CC[C@@]43C)[C@@H]1CC[C@@H]2C(=O)CO
-1.4%: nuclear beta-catenin stimulation ([3]; stimulation, at 2 µM)
inactive: inhibition [11] 0% | fluorescence ratio (interference) [12] 1 | fluorescence ratio [16] 1.01 | inhibition [13] -1.97% | inhibition [14] 1.97% | fluorescence ratio [15] 0.99 | nuclear beta-catenin stimulation ([3]; at 10 µM) 0% | insulin secretion stimulation [4] 1.6% | viability decrease [5] -24.9% | tube area decrease [6] 9.5% | GLP1 secretion stimulation [7] 0.3% | inhibition of viability [8] -2.93% | viability decrease (inhibition) [9] 37.4% | viability decrease (inhibition) [10] 8.6%

CCN(CC)CCNC(=O)c1cc(Cl)c(N)cc1OC
inactive: inhibition [11] -4% | fluorescence ratio (interference) [12] 1 | fluorescence ratio [16] 1.01 | inhibition [13] -3.18% | inhibition [14] -0.48% | fluorescence ratio [15] 0.98 | nuclear beta-catenin stimulation ([3]; at 10 µM) 0.2% | insulin secretion stimulation [4] 3.1% | viability decrease [5] -11.3% | tube area decrease [6] 12.6% | GLP1 secretion stimulation [7] 0.3% | inhibition of viability [8] -2.1% | viability decrease (inhibition) [9] -17.7% | viability decrease (inhibition) [10] 6%
-1.4%: nuclear beta-catenin stimulation ([3]; stimulation, at 2 µM)

COc1ccc2nc(S(=O)Cc3ncc(C)c(OC)c3C)[nH]c2c1 (stereo not drawn)
4.5%: nuclear beta-catenin stimulation ([3]; stimulation, at 2 µM)
inactive: fluorescence ratio [16] 1.02 | inhibition [13] -1.97% | inhibition [14] -3.54% | fluorescence ratio [15] 0.98 | z-score [2] -0.241 | nuclear beta-catenin stimulation ([3]; at 10 µM) 8.5% | insulin secretion stimulation [4] 0.4% | viability decrease [5] 13.3% | tube area decrease [6] 29.3% | GLP1 secretion stimulation [7] 1.7% | inhibition of viability [8] -0.23% | viability decrease (inhibition) [9] -451% | viability decrease (inhibition) [10] -12.7%
